# Measurements published in PubChem BioAssay.
# The source made the active and inactive calls. The rule behind the calls is not given here.
# Molecular target: Pantothenate synthetase (Mycobacterium tuberculosis (strain ATCC 25618 / H37Rv)) (UniProt P9WIL5)
# Assay: Coupled enzyme confirmation of inhibitors against recombinant Mtb PanC (AID 375);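 note: 0% = full reaction with vehicle and 100% = no enzyme background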
# Conditions: coupled enzyme assay; at 10 µM, active compounds read high
# Pantothenate synthetase (Mycobacterium tuberculosis (strain ATCC 25618 / H37Rv)), sequence (P9WIL5 whole entry, looked up): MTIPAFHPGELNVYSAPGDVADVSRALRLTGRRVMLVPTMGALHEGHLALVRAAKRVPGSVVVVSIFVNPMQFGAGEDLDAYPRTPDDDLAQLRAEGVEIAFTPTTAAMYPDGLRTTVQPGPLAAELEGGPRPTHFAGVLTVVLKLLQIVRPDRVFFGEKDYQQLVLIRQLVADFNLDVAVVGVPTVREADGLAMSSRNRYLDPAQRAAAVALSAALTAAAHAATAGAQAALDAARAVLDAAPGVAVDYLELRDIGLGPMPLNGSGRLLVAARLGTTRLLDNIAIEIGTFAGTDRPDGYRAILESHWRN
row,Compound,inhibition
1,O=C(CCN1C(=O)COc2ccccc21)NCCCN1CCN(c2ccccc2F)CC1,0% (inactive)
2,COc1ccc(OC)c(C2/C(=C(\O)c3ccc4c(c3)OCCO4)C(=O)C(=O)N2CCCN(C)C)c1 (centres undefined),0% (inactive)
3,CCOC(=O)C1=C(C)NC(=O)NC1c1ccc(Br)s1 (centres undefined),1% (inactive)
4,COc1cc(OC)cc(-c2nc3cc(C)ccc3o2)c1,3% (inactive)
5,CCNC(=O)CC1C(=O)N(c2ccc(F)cc2)C(=O)N1CCC(C)C (centres undefined),0% (inactive)
6,Cc1ccc2c(CC(=O)OCc3csc(C)n3)coc2c1,0% (inactive)
7,CCCC(=O)Nc1cnc(NC(=O)c2cccc(F)c2)cc1C,0% (inactive)
8,CCc1c(C(=O)Nc2cc(C)ccc2OC)[nH]c(C)c1C(C)=O,0% (inactive)
9,COc1ccccc1C(=O)N1CCN(CCc2ccccc2)CC1,6% (inactive)
10,Cc1ccc(C)c(NC(=O)C2CCC(C)(C(=O)O)C2(C)C)c1 (centres undefined),0% (inactive)
11,O=C(c1ccc(F)cc1)C1CCN(CCn2c(=O)[nH]c3ccccc3c2=O)CC1,0% (inactive)
12,COc1cccc2cc(C(=O)Nc3cccnc3N3CCOCC3)c(=O)oc12,0% (inactive)
13,CC1(C)OC(=O)C(=CNc2ccccc2)C(=O)O1,4% (inactive)
14,Nn1c(SCC(=O)NC2CCCCC2)nnc1C1CC1,0% (inactive)
15,CSc1nc(C)cc(Oc2ccc(=O)n(C)n2)n1,0% (inactive)
16,Cc1cc(Cl)c(S(=O)(=O)NC2CCCCC2)cc1OCC(=O)Nc1nncs1,3% (inactive)
17,CCC1CCc2c(sc3ncnc(N4CCOCC4)c23)C1 (centres undefined),0% (inactive)
18,CCCc1cc(C(=O)Nc2sc3c(c2C#N)CCC3)no1,7% (inactive)
19,CCN(CC)C(=O)COC(=O)c1ccc(O)cc1,0% (inactive)
20,CCN(CC)CCN1C(=O)C(O)=C(C(=O)c2cccs2)C1c1ccccn1 (centres undefined),0% (inactive)

row,Compound,inhibition
1,Cn1c(SCC(=O)Nc2ccc3c(c2)oc2ccccc23)nnc1-c1ccccc1,5% (inactive)
2,N#Cc1nc(COc2ccccc2Cl)oc1N1CCCCCC1,0% (inactive)
3,Cn1c(=O)c2c(nc(CN3CCCCC3)n2CCc2ccccc2)n(C)c1=O,1% (inactive)
4,CCOC(=O)C1CCN(C(=O)COc2ccc(S(=O)(=O)NC(C)C)cc2Cl)CC1,0% (inactive)
5,CCCSc1ccc2nc(NC(=O)OC)[nH]c2c1,0% (inactive)
6,CN(C)S(=O)(=O)N1CCN(S(=O)(=O)c2ccc(F)cc2)CC1,0% (inactive)
7,COc1ccc(OC)c(-c2cc(C(=O)NCc3cccs3)no2)c1,0% (inactive)
8,CC(C)(C)C1CCc2c(sc3c2C(=O)NC(c2ccco2)N3)C1 (centres undefined),2% (inactive)
9,O=C(C1CCN(S(=O)(=O)N2CCC3(CC2)OCCO3)CC1)N1CCOCC1,0% (inactive)
10,O=C(Nc1nc(-c2ccccn2)cs1)C1CC1,0% (inactive)
11,C=C(C)Cn1c(SCC)nc2ccccc2c1=O,4% (inactive)
12,CCCNc1nc(N2CCOCC2)nc(N2CCOCC2)n1,0% (inactive)
13,COCCN1C(=O)C(=O)/C(=C(/O)c2ccc(OC(C)C)cc2)C1c1cccnc1 (centres undefined),0% (inactive)
14,Cc1cn(C2CC3OCC3O2)c(=O)[nH]c1=O (centres undefined),0% (inactive)
15,Cn1c(=O)n(C)c2cc(CNc3ccc(N4CCOCC4)c(C(=O)O)c3)ccc21,11% (inactive)
16,COc1ccccc1CN1C(=S)SC(C)(C)C1NO (centres undefined),0% (inactive)
17,CC(C)c1nnc(NC(=O)Cc2cccs2)s1,0% (inactive)
18,O=C(O)CCNC(=O)c1ccccc1,3% (inactive)
19,CCOCCCNC(=O)C1CC(=O)N(C2CCCC2)C1 (centres undefined),2% (inactive)
